Data: PMC7862700, “An all-to-all approach to the identification of sequence-specific readers for epigenetic DNA modifications on cytosine”

Key:
Test in all cases: DAPPL (digital affinity profiling via proximity ligation, sequencing); 10 mM Tris-HCl pH 7.5, 50 mM NaCl, 1 mM DTT, 4% glycerol, room temperature, 30 min; GST-TFs on glutathione beads, 16-mer random dsDNA library, 0.1% formaldehyde crosslink after washing; high values mean tight binding
FLI1 = target: T1, FLI1 (Homo sapiens, UniProt Q01543 1-452); conditions: protein: recombinant; tags: N-terminal GST; dsDNA, one strand shown
T1 sequence: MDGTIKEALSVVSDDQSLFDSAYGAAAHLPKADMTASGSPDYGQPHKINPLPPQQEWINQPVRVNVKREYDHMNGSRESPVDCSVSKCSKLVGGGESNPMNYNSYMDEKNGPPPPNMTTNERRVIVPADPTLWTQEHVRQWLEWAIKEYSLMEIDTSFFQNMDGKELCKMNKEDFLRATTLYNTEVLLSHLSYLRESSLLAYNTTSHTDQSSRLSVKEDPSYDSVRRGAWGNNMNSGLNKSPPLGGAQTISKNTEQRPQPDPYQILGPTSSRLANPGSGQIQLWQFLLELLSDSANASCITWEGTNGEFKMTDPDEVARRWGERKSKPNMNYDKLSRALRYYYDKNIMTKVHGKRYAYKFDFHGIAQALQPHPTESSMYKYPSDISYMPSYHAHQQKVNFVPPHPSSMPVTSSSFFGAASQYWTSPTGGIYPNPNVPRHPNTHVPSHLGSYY
Outline: (§1)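 Human transcription factors fused to GST were expressed in yeast, captured on glutathione beads, given DNA barcodes and pooled with a GST-only negative control. Pools were incubated with 200 nmole of a 16-mer random double-stranded DNA library in Tris/NaCl/DTT/glycerol buffer at room temperature for 30 min. They were then washed, crosslinked with 0.1% formaldehyde, proximity-ligated (BsaI/T4 ligase, 1 h, 37 °C), PCR-amplified and sequenced on an Illumina NextSeq500. Binding signal is each 6-mer's read frequency for a factor divided by its frequency for the GST control.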

ELK1 = target: T2, ELK1 (Homo sapiens, UniProt P19419 1-428); conditions: protein: recombinant; tags: N-terminal GST; dsDNA, one strand shown
T2 sequence: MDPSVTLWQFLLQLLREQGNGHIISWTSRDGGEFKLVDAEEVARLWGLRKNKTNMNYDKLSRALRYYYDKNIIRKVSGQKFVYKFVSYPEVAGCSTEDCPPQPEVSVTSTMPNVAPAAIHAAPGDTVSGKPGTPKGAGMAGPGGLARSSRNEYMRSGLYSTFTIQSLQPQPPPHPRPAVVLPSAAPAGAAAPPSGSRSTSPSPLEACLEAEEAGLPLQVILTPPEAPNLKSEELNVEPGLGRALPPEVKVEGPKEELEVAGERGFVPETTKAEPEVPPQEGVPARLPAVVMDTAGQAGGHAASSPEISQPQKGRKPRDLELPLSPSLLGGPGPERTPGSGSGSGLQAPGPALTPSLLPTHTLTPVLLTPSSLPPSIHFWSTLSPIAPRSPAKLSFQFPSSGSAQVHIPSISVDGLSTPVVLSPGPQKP
Outline: as §1

GABPA = target: T3, GABPA (Homo sapiens, UniProt Q06546 1-454); conditions: protein: recombinant; tags: N-terminal GST; dsDNA, one strand shown
T3 sequence: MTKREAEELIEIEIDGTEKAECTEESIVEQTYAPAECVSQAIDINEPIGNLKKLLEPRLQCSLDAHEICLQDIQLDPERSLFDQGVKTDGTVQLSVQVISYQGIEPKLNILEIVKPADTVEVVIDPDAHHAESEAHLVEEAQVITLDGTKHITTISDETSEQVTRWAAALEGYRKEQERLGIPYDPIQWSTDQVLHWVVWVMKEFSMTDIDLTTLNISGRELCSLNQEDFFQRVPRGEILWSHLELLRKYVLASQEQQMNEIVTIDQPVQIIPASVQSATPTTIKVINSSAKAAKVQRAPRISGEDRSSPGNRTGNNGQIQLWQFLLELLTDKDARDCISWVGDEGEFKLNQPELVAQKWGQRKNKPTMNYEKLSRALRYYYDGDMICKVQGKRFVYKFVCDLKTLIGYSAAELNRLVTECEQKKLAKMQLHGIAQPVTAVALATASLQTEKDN
Outline: as §1

ERG = target: T4, ERG (Homo sapiens, UniProt P11308 1-479); conditions: protein: recombinant; tags: N-terminal GST; dsDNA, one strand shown
T4 sequence: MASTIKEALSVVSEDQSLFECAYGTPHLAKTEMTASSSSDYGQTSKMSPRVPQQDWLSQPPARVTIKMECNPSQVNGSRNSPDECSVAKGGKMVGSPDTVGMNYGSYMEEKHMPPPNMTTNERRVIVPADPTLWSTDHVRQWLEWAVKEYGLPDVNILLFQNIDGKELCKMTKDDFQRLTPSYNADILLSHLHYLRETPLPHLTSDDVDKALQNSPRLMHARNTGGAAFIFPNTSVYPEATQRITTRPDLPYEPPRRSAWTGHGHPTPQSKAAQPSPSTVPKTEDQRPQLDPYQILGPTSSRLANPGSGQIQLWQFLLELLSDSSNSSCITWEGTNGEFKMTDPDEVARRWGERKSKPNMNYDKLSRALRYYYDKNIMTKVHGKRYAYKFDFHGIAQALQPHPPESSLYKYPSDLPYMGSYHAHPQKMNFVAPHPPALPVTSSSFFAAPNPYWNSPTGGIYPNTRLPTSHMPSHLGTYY
Outline: as §1

ELF1 = ELF1 (Homo sapiens, UniProt P32519 1-619); conditions: protein: recombinant; tags: N-terminal GST; dsDNA, one strand shown
ELF1, sequence (P32519 whole entry): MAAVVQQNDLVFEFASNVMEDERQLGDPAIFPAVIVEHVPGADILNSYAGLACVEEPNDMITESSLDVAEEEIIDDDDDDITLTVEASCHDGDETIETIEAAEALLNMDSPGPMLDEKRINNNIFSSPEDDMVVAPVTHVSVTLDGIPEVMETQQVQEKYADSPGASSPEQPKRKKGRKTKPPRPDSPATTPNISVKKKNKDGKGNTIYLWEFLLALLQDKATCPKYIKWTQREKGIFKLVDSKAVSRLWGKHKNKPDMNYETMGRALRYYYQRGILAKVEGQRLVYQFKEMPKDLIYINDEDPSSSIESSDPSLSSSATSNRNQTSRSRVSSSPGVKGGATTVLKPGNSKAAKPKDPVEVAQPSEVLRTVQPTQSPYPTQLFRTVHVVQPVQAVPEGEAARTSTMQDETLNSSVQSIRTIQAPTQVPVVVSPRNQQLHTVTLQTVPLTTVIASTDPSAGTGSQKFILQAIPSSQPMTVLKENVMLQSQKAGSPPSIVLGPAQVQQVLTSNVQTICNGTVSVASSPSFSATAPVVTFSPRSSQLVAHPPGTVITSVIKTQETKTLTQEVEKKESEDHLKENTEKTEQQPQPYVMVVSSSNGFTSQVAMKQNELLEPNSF
Outline: as §1

EHF = target: T5, EHF (Homo sapiens, UniProt Q9NZC4 1-300); conditions: protein: recombinant; tags: N-terminal GST; dsDNA, one strand shown
T5 sequence: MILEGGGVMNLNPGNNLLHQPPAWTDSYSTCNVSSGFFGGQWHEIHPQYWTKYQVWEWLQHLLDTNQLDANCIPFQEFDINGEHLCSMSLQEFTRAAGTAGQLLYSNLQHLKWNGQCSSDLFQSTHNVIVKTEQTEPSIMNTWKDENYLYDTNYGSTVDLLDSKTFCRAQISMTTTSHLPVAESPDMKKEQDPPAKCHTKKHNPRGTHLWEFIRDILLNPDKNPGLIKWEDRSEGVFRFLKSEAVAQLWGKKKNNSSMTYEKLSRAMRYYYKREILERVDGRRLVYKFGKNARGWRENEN
Outline: as §1

SPI1 = SPI1 (Homo sapiens, UniProt P17947 1-270); conditions: protein: recombinant; tags: N-terminal GST; dsDNA, one strand shown
Outline: as §1

SPIB = SPIB (Homo sapiens, UniProt Q01892 1-262); conditions: protein: recombinant; tags: N-terminal GST; dsDNA, one strand shown
SPIB, sequence (Q01892 whole entry): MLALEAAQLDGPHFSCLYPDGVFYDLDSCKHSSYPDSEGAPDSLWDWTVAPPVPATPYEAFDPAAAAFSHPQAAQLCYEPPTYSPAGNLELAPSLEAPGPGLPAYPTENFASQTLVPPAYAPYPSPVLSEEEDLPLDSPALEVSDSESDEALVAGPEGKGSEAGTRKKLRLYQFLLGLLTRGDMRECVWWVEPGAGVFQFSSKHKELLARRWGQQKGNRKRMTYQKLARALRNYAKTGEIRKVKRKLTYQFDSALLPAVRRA
Outline: as §1

ELK3 = target: T6, ELK3 (Homo sapiens, UniProt P41970 1-407); conditions: protein: recombinant; tags: N-terminal GST; dsDNA, one strand shown
T6 sequence: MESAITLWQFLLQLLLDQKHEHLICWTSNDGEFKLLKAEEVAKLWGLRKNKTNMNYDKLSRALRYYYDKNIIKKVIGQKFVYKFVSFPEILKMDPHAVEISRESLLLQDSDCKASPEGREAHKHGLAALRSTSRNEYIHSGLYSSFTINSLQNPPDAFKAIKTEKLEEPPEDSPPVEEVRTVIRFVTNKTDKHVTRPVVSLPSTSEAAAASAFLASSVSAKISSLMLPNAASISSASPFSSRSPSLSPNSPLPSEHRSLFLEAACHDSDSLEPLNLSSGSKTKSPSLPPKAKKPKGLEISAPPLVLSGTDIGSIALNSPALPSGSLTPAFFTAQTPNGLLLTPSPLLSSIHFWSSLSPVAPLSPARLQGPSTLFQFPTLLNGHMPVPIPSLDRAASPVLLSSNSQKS
Outline: as §1

FEV = target: T7, FEV (Homo sapiens, UniProt Q99581 1-238); conditions: protein: recombinant; tags: N-terminal GST; dsDNA, one strand shown
T7 sequence: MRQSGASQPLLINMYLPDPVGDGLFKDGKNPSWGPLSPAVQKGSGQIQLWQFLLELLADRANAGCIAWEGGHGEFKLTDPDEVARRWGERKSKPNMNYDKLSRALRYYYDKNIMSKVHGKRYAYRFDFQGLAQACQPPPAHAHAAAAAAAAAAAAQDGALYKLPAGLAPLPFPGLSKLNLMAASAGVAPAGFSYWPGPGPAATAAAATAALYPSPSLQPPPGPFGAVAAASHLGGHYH
Outline: as §1

ETV5 = ETV5 (Homo sapiens, UniProt P41161 1-510); conditions: protein: recombinant; tags: N-terminal GST; dsDNA, one strand shown
ETV5, sequence (P41161 whole entry): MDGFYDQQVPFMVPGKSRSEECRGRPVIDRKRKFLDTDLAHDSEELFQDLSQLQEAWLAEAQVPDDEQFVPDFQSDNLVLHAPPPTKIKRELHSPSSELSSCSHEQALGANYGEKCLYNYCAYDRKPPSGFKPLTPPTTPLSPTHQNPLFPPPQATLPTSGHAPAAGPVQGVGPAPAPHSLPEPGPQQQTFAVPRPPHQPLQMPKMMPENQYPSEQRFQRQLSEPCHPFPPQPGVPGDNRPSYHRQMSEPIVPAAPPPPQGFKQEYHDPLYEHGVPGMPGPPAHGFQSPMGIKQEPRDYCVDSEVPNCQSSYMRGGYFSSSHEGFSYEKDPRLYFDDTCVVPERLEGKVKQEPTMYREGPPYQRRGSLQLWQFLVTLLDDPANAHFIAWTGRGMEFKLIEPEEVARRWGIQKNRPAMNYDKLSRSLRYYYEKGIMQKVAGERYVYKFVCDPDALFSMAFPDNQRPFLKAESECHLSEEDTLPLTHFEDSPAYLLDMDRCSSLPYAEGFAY
Outline: as §1

HSF1 = HSF1 (Homo sapiens, UniProt Q00613 1-529); conditions: protein: recombinant; tags: N-terminal GST; chain copies: 3; dsDNA, one strand shown
HSF1, sequence (Q00613 whole entry): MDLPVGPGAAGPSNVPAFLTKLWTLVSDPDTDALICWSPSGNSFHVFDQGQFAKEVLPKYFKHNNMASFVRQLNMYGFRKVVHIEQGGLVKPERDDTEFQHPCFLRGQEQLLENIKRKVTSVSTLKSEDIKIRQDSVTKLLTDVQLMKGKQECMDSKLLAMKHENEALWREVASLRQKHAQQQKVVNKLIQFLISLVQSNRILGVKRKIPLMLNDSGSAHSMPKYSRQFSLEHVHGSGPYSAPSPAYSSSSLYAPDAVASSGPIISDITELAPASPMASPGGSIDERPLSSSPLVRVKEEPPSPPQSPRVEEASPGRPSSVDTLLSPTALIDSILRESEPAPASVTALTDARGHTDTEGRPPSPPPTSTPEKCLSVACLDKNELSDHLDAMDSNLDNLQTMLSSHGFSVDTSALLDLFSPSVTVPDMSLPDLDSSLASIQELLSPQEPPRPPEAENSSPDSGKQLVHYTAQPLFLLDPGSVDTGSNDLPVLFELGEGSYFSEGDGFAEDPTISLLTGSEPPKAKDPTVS
Outline: as §1

SPIC = target: T8, SPIC (Homo sapiens, UniProt Q8N5J4 1-248); conditions: protein: recombinant; tags: N-terminal GST; dsDNA, one strand shown
T8 sequence: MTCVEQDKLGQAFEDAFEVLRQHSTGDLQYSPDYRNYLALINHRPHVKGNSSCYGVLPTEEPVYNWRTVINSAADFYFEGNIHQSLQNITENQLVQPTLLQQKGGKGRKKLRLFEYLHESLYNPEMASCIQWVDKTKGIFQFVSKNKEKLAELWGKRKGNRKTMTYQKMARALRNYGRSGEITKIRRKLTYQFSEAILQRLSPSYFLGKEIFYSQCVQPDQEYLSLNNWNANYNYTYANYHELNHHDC
Outline: as §1

ELF4 = ELF4 (Homo sapiens, UniProt Q99607 1-663); conditions: protein: recombinant; tags: N-terminal GST; dsDNA, one strand shown
ELF4, sequence (Q99607 whole entry): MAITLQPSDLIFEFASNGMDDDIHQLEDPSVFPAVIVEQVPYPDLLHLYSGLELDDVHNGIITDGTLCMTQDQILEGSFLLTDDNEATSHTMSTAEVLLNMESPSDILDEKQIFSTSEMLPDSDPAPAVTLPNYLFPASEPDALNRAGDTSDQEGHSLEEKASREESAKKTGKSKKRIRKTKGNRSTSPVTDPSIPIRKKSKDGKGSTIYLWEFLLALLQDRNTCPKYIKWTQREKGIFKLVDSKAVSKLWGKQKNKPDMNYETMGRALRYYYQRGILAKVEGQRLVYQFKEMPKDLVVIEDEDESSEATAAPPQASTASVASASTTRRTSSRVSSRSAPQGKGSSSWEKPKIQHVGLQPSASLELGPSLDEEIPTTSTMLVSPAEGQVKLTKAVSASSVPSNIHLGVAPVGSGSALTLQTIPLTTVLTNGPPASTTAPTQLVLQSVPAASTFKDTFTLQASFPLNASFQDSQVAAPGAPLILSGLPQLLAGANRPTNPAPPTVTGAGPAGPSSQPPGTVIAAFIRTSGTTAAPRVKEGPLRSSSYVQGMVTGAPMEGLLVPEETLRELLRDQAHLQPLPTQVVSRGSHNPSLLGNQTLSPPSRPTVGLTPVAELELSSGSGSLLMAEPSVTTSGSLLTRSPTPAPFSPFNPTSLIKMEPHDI
Outline: as §1

ELK4 = target: T9, ELK4 (Homo sapiens, UniProt P28324-2 1-405); conditions: protein: recombinant; tags: N-terminal GST; dsDNA, one strand shown
T9 sequence: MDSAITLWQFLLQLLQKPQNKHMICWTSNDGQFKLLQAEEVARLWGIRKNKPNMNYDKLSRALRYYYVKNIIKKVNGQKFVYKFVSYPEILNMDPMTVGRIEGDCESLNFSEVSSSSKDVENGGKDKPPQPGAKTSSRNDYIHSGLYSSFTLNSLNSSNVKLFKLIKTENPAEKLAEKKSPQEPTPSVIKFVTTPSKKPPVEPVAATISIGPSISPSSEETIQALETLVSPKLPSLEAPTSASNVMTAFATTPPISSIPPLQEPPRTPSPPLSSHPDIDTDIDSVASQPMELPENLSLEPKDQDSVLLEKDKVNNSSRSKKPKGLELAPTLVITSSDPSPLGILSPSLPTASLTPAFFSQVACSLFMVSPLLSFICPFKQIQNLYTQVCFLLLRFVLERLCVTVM
Outline: as §1

ETV2 = target: T10, ETV2 (Homo sapiens, UniProt O00321 1-342); conditions: protein: recombinant; tags: N-terminal GST; dsDNA, one strand shown
T10 sequence: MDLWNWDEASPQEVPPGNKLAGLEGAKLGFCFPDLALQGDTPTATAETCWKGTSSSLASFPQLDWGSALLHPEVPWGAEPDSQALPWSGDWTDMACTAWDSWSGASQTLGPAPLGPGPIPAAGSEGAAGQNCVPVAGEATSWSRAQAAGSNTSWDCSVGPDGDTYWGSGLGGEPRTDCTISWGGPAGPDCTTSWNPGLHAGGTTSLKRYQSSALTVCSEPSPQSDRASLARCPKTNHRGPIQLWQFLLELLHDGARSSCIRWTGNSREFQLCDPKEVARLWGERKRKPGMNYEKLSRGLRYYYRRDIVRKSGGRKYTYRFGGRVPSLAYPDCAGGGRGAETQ
Outline: as §1

ELF3 = target: T11, ELF3 (Homo sapiens, UniProt P78545 1-371); conditions: protein: recombinant; tags: N-terminal GST; dsDNA, one strand shown
T11 sequence: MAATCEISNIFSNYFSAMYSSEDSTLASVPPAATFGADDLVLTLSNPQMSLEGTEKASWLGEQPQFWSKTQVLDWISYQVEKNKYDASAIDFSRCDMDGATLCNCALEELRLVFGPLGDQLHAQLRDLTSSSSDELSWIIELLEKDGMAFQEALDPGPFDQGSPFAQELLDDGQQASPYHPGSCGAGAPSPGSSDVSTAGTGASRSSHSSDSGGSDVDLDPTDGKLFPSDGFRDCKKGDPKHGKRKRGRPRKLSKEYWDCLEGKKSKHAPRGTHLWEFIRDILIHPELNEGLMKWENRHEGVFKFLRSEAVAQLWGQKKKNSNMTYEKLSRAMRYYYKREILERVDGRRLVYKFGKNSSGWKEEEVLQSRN
Outline: as §1

CRX = CRX (Homo sapiens, UniProt O43186 1-299); conditions: protein: recombinant; tags: N-terminal GST; dsDNA, one strand shown
CRX, sequence (O43186 whole entry): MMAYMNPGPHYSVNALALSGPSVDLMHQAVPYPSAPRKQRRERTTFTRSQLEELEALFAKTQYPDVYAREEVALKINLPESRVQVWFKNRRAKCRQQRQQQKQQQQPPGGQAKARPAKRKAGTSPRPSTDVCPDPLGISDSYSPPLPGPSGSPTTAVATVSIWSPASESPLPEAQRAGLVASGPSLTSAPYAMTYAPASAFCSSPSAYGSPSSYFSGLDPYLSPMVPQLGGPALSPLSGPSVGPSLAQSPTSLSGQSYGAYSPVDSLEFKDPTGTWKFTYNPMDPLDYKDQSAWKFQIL
Outline: as §1

ETV1 = ETV1 (Homo sapiens, UniProt P50549 1-477); conditions: protein: recombinant; tags: N-terminal GST; dsDNA, one strand shown
ETV1, sequence (P50549 whole entry): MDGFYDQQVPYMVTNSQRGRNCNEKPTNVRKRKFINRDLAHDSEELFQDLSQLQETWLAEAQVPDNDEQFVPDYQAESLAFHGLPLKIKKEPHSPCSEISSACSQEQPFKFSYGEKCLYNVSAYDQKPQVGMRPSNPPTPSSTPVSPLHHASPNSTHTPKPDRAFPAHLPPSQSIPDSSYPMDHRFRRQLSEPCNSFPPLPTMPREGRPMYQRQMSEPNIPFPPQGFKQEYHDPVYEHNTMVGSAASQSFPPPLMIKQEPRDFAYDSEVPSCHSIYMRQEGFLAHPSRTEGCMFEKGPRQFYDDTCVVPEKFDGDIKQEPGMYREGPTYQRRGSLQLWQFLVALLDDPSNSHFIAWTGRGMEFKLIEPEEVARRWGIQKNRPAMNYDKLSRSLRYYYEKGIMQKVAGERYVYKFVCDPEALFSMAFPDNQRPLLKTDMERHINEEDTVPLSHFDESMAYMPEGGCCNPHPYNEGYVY
Outline: as §1

For TCAAAC, the binding signal (FLI1) was 1.17 fold enrichment (6-mer frequency, TF over GST control), the binding signal (ELK1) was 1.25 fold enrichment (6-mer frequency, TF over GST control) and the binding signal (GABPA) was 1.26 fold enrichment (6-mer frequency, TF over GST control). For the same sequence, the binding signal (ERG) was 1.26 fold enrichment (6-mer frequency, TF over GST control), the binding signal (ELF1) was 1.15 fold enrichment (6-mer frequency, TF over GST control) and the binding signal (EHF) was 1.15 fold enrichment (6-mer frequency, TF over GST control). For the same sequence, the binding signal (SPI1) was 1.16 fold enrichment (6-mer frequency, TF over GST control), the binding signal (SPIB) was 1.16 fold enrichment (6-mer frequency, TF over GST control) and the binding signal (ELK3) was 1.2 fold enrichment (6-mer frequency, TF over GST control). For the same sequence, the binding signal (FEV) was 1.21 fold enrichment (6-mer frequency, TF over GST control), the binding signal (ETV5) was 1.17 fold enrichment (6-mer frequency, TF over GST control) and the binding signal (HSF1) was 1.03 fold enrichment (6-mer frequency, TF over GST control). The binding signal (SPIC) was 1.19 fold enrichment (6-mer frequency, TF over GST control), the binding signal (ELF4) was 1.21 fold enrichment (6-mer frequency, TF over GST control) and the binding signal (ELK4) was 1.28 fold enrichment (6-mer frequency, TF over GST control). For the same sequence, the binding signal (ETV2) was 1.3 fold enrichment (6-mer frequency, TF over GST control), the binding signal (ELF3) was 1.24 fold enrichment (6-mer frequency, TF over GST control) and the binding signal (CRX) was 1.14 fold enrichment (6-mer frequency, TF over GST control). The binding signal (ETV1) was 1.29 fold enrichment (6-mer frequency, TF over GST control).
